Experimental findings from PubChem BioAssay (NCATS) are described below.

Assay [1] is described as follows: AP1 Signaling Pathway (AID 357; active = well fitted curve in either direction with a large enough effect, not every such curve was filed as active;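 also: ME-180 reporter cells stimulated with EGF at its EC50 level; % is scaled to controls: 0 for no effect and ±100 for the full control effect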). To be noted: ME-180 AP-1-bla reporter, EGF-induced, beta-lactamase ratio, 5 h; at 7.69 µM (top of the series) unless noted. The procedure, abridged:
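AP-1-bla ME-180 cells, Opti-MEM + 0.5% dialyzed FBS, plated overnight 37 °C. Cpd titration + EC50 EGF, 5 h 37 °C. CCF4 2.5 h RT; ex 405, em 460/530 ratio → %activity, AC50.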

Assay [2] addresses Cytochrome P450 1A2 (Homo sapiens) (UniProt P05177). Nature of the assay: p450-cyp1a2 (AID 410; calls by dose curve; also: potency is read from the fitted curve at half-maximal effect;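 as to activity change, negative = inhibition: -100% = full effect of reference inhibitor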). In short, it runs like this:
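Read-out is luminescence from luciferin produced by CYP1A2 demethylation of Luciferin-ME (100uM, at Km). Detection reagent stopped the 60 min NADPH-dependent reaction; signals were normalized to 57 uM furafylline.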

Assay [3] is described as follows: NFAT Signaling Pathway (AID 444; active = well fitted curve in either direction with a large enough effect, not every such curve was filed as active;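 also: carbachol stimulus at about its EC50 of 1 µM final; % is scaled to controls: 0 for no effect and ±100 for the full control effect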). The conditions noted are these: Jurkat NFAT-bla M1, carbachol, beta-lactamase ratio, 5 h; at 7.69 µM (top of the series) unless noted. In short, it runs like this:
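Read-out: CCF4 FRET ratio (460 nm/530 nm) after 1 h RT dye loading, used for %activity and AC50 from titration series. Cells: Jurkat NFAT-β-lactamase/M1 line, treated with compound plus 1 uM carbachol for 5 h, 37 °C.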

Assay [4] in a line: Stat Signaling Pathway (AID 446; active = well fitted curve in either direction with a large enough effect, not every such curve was filed as active;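 also: ME-180 cervical cancer cells given 40 pM IL-6 alongside compound; SIE-controlled beta-lactamase reporter measured as 460/530 nm FRET emission ratio; % is scaled to controls: 0 for no effect and ±100 for the full control effect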). The conditions noted are these: ME-180 SIE beta-lactamase reporter, IL-6 stimulated, 5 h; at 7.69 µM (top of the series) unless noted. The procedure, abridged:
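Overnight-plated ME-180 cells bearing a STAT Inducible Element beta-lactamase reporter; 5 h co-exposure to compound and 40 pM IL-6; values normalized to 300 pM IL-6 and 125 nM JAK inhibitor controls.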

The target in assay [5] is Glucocorticoid receptor (Homo sapiens) (UniProt P04150). Nature of the assay: GR-GFP Redistribution (AID 450;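 active = compounds whose dose series gives a full or clear partial fitted curve of increased nuclear translocation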; also: potency is read from the fitted curve at half-maximal effect). The conditions noted are these: U2OS GR-GFP nuclear translocation, laser cytometry, 2 h.
Sequence of Glucocorticoid receptor (Homo sapiens) (P04150 whole entry, looked up, the tested form may be a part): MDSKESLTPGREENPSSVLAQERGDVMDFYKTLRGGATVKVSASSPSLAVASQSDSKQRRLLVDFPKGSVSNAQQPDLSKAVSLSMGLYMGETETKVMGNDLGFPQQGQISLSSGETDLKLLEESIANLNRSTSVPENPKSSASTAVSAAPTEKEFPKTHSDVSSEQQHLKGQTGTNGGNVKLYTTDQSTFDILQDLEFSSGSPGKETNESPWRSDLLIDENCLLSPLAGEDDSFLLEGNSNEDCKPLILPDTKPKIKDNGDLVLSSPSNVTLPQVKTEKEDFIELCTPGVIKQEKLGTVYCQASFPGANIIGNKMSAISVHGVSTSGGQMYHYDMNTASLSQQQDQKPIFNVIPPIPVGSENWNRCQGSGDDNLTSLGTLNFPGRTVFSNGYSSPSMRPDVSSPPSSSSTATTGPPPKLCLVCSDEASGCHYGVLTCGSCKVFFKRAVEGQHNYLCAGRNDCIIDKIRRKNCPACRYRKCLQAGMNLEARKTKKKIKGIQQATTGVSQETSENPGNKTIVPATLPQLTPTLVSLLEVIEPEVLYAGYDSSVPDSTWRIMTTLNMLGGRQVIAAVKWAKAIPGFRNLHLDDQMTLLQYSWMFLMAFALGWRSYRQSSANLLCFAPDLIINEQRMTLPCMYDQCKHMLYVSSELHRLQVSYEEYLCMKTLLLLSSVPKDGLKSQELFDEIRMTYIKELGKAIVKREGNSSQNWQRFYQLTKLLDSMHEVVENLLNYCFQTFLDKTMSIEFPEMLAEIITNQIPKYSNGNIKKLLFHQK
Assay [6] shares this target. Nature of the assay: GR-EFC Redistribution (AID 451; calls by dose curve; also: potency is read from the fitted curve at half-maximal effect). The conditions noted are these: CHO-K1 GR-EFC translocation, beta-gal luminescence, 2 h. In short, it runs like this: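 Translocation of GR-ED fusion to nuclear EA restores b-gal, read by luminescence after 1 h room-temperature detection. Engineered CHO-K1 biosensor cells, 1,000/well, exposed 2 h at 37 C to titrations up to 46 uM final.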

The target in assay [7] is Mitogen-activated protein kinase 10 (Mus musculus) (UniProt Q61831). Nature of the assay: JNK3 AlphaScreen Assay (AID 530; active = well fitted curve in either direction with a large enough effect, not every such curve was filed as active;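 also: kinase came from lysate of stimulated human HepG2 cells; signal reports phosphorylation of biotinylated GST-cJun 1-79 at Ser73 with 10 µM ATP; % is scaled to controls: 0 for no effect and ±100 for the full control effect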). The procedure, abridged:
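Kinase buffer: 20 mM Tris-HCl pH 7.6, 10 mM MgCl2, 1 mM DTT, 0.1 mM Na3VO4, 0.01% Tween-20; ATP 10 uM. Substrate biotin-GST-cJun(1-79), enzyme from activated HepG2 lysates. Detection by Ser73 phospho-antibody AlphaScreen.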

Assay [8] deals with 3',5'-cyclic-AMP phosphodiesterase 4B (Homo sapiens) (UniProt Q07343). Nature of the assay: qHTS Assay for Inhibitors of PDE-IV (AID 607; active = well fitted activation curve with a large enough effect in the main read-out, with a control signal flat, not every such curve was filed as active; also: % of control where 0% means no effect). The procedure, abridged:
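Live HEK293 cells with a modified cyclic nucleotide-gated (CNG) channel report intracellular cAMP via membrane-potential dye fluorescence (ex 535/em 590 nm). Endogenous PDE-IV was targeted. Compounds were tested at up to 22.9 uM final; RO 20-1724 100 uM served as control.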
(Quantitative high-throughput screening tests each substance at several concentrations.)

In assay [9] the target is Cytochrome P450 2C9 (Homo sapiens) (UniProt P11712). Nature of the assay: qHTS Assay for Inhibitors and Substrates of Cytochrome P450 2C9 (AID 883). Also: % is scaled to controls: 0 for no effect and ±100 for the full control effect; nearly all actives have a fitted effect of over 60% in size. In short, it runs like this:
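Inhibition of CYP2C9 is scored as loss of luminescence, with 57uM sulphaphenazole defining 100% inhibition. Substrate Luciferin-H is used at 100uM, equal to its KM; enzyme at 10nM in 25mM KPO4, 60 min at 37C with NADPH regeneration.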

For assay [10], the target named is Cytochrome P450 2C19 (Homo sapiens) (UniProt P33261). Nature of the assay: qHTS Assay for Inhibitors and Substrates of Cytochrome P450 2C19 (AID 899). Also: % is scaled to controls: 0 for no effect and ±100 for the full control effect; nearly all actives have a fitted effect of over 60% in size. The procedure, abridged:
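5nM enzyme + 10uM Luciferin-H EGE (=KM), 50mM KPO4; cpd pin-transferred, 10 min 37C; NADPH regen, 60 min 37C; stopped w/ luciferin detection reagent, 20 min; luminescence. Normalized to 57uM ketoconazole (AC100).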

The target of assay [11] is Guanine nucleotide-binding protein G(i) subunit alpha-1 (Homo sapiens) (UniProt P63096). Nature of the assay: qHTS Assay for Inhibitors of RGS12 GoLoco Motif Activity (Green Fluorophore) (AID 879).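 Also: 0% = labeled peptide with Gαi1 and full inhibition = labeled peptide alone without protein; negative values mean loss of peptide binding seen as reduced polarization.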 In short, it runs like this:
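A drop in FITC polarization marked displacement of the FITC-tagged RGS12 GoLoco peptide (10 nM) from Gαi1 (50 nM). Compounds were incubated 10 min at room temperature in Tris pH 7.5 buffer containing 150 mM NaCl, 0.1 mM GDP and 0.05% NP40; unlabeled peptide titration served as control.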

The target of assay [12] is Cytochrome P450 3A4 (Homo sapiens) (UniProt P08684). Nature of the assay: qHTS Assay for Activators of Cytochrome P450 3A4 (AID 885). Also: nearly all actives have a fitted effect of over 65% in size. In short, it runs like this:
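Using 20nM recombinant human CYP3A4 in potassium phosphate (200mM), substrate Luciferin-PPXE at 25uM, luminescent luciferin detection followed a 60-min RT NADPH reaction; data scaled to 57 uM ketoconazole.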

A short description of assay [13]: qHTS Assay for Identification of Small Molecule Agonists for Hypoxia Response Element Signaling Pathway (AID 914; active = well fitted activation curve with a large enough effect in the signal ratio, with a control signal flat, not every such curve was filed as active; the % refers to the signal ratio; also: % of control where 0% means no effect). The conditions noted are these: ME-180 (cervical carcinoma) HRE-bla reporter, beta-lactamase ratio, CoCl2, 17 h; activation: stronger effect = higher value. The procedure, abridged:
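A beta-lactamase reporter under hypoxia response element control in ME-180 cells served as the system. Compound titrations plus EC50 CoCl2 ran 17 h at 37 degrees Celsius; AC50 values were fitted from %Activity.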

Assay [14] in a line: qHTS Assay for Identification of Small Molecule Agonists for Thrombopoietin (TPO) Signaling Pathway (AID 917). Also: % is scaled to controls: 0 for no effect and ±100 for the full control effect. The procedure, abridged: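 Stimulation at the TPO EC50 (26 pM final) was used to detect activators. Ba/F3 mouse cells bearing human TPO receptor and a luciferase reporter under the Glycoprotein IIb promoter were exposed to compounds for 24 hrs at 37 C.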
Assay [15] concerns the target Pyruvate kinase (Leishmania mexicana) (UniProt Q27686). Nature of the assay: qHTS Validation Assay for Inhibitors of Leishmania Mexicana Pyruvate Kinase (AID 945).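 Also: 0% = DMSO only neutral control wells.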 The procedure, abridged:
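Compounds are tested as eight-point concentration series. Reactions contain 0.2 nM LmPYK E451W, 0.5 mM PEP, 0.1 mM ADP, 7 mM MgCl2 and 50 mM KCl at pH 7.2, run 1 h at room temperature, then read by PKLight luminescence.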

Assay [16] has as its target Pyruvate kinase PKM (Homo sapiens) (UniProt P14618). Nature of the assay: qHTS Assay for Activators of Human Muscle Pyruvate Kinase (AID 954; active = well fitted curve in the direction sought with a large enough effect, not every such curve was filed as active;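 also: 0% = uninhibited enzyme and -100% = no enzyme or full thiadiazolimine inhibition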). In short, it runs like this:
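Screening used highly purified human pyruvate kinase M2 under submaximal activity, with PEP at its Km and ADP below Km. After an hour at room temperature, ATP was read by luciferase luminescence.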

Assay [17] has as its target Alpha-galactosidase A (Homo sapiens) (UniProt P06280). Nature of the assay: Counterscreen for Glucocerebrosidase Inhibitors: qHTS Assay for Human alpha-Galactosidase at pH 4.5 (AID 992). Also: 0% is about no effect. In short, it runs like this:
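Each compound is preincubated briefly with 2 nM enzyme before substrate addition (80 uM); plates then sit 20 min at ambient temperature, are quenched with 1M NaOH/1M glycine, and read fluorometrically.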

The target in assay [18] is alpha-glucosidase (Oryza sativa, rice) (UniProt Q653V4). Nature of the assay: Counterscreen for Glucocerebrosidase Inhibitors: qHTS Assay for Rice alpha-Glucosidase at pH 5.0 (AID 997).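 Also: 0% = full activity with enzyme and -100% = basal without enzyme.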 In short, it runs like this:
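Endpoint fluorogenic assay at pH 5.0: compounds (0.7 nM to 77 uM) titrated against 4 nM rice enzyme and 400 uM 4-MU-alpha-glucoside for 20 min at room temperature; NaOH/glycine stop, read ex 365/em 440 nm, Hill-fitted AC50.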
In general terms: The purpose of a counterscreen is to sort out artefacts and off-target activity.

For assay [19], the target named is Muscarinic acetylcholine receptor M1 (Rattus norvegicus) (UniProt P08482). Nature of the assay: qHTS Assay for Antagonists of Acetylcholine Muscarinic M1 Receptor: Measurement of IP-One Response (AID 944). Also: nearly all actives have a fitted effect of over 75% in size. The procedure, abridged:
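Antagonism was measured as loss of carbachol-driven (EC80) IP1 accumulation in CHO cells carrying rat M1, using a homogeneous IP-One TR-FRET kit read at 620 and 665 nm.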

Molecules are shown by their SMILES. Values without a mark were called inactive. Inconclusive results are not listed. Calls of active or inactive are those of the source. Unless noted, calls follow the shape of the dose curve; as a rule, active = well fitted curve in the direction sought with a large enough effect; inconclusive = small, poorly fitted or top-dose-only effect, or another doubt; inactive = no such curve, though single readings can be large; an effect the other way counts as inactive or inconclusive.

Sequence of Cytochrome P450 1A2 (Homo sapiens) (P05177 whole entry, looked up): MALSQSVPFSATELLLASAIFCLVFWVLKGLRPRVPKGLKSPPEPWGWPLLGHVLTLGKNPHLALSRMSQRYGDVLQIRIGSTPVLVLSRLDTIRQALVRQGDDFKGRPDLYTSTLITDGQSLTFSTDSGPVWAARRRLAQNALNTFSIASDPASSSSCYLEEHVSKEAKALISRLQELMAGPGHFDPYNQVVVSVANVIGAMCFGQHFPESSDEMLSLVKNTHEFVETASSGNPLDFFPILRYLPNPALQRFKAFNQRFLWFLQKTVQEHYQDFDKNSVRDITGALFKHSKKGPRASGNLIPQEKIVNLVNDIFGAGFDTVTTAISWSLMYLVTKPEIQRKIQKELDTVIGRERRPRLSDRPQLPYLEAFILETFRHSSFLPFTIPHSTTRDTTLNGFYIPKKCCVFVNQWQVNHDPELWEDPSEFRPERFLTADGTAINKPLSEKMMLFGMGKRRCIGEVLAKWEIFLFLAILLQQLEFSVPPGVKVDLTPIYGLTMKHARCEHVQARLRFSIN
Sequence of Pyruvate kinase PKM (Homo sapiens) (P14618 whole entry, looked up): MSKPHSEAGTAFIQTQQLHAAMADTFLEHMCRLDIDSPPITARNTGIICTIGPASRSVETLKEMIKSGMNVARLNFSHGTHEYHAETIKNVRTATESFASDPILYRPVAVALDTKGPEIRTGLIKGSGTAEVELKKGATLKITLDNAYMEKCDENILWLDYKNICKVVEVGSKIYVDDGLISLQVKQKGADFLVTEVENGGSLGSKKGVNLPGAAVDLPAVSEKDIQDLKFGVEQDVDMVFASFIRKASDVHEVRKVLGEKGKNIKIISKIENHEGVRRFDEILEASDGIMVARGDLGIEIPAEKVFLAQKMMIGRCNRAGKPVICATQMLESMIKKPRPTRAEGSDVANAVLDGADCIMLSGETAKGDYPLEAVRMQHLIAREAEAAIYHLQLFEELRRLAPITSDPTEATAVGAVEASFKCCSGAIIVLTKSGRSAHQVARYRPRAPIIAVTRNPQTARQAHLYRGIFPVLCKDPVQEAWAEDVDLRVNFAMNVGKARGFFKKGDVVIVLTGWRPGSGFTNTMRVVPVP
Sequence of Guanine nucleotide-binding protein G(i) subunit alpha-1 (Homo sapiens) (P63096 whole entry, looked up): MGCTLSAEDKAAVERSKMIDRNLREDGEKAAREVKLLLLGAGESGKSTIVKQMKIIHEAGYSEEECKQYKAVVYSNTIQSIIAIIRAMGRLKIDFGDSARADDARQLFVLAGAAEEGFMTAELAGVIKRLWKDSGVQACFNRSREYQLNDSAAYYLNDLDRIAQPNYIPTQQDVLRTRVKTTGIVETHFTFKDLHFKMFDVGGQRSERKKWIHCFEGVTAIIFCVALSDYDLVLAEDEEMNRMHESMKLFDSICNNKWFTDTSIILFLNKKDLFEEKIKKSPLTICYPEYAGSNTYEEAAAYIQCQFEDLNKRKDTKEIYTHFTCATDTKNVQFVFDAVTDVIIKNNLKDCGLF
Sequence of Alpha-galactosidase A (Homo sapiens) (P06280 whole entry, looked up): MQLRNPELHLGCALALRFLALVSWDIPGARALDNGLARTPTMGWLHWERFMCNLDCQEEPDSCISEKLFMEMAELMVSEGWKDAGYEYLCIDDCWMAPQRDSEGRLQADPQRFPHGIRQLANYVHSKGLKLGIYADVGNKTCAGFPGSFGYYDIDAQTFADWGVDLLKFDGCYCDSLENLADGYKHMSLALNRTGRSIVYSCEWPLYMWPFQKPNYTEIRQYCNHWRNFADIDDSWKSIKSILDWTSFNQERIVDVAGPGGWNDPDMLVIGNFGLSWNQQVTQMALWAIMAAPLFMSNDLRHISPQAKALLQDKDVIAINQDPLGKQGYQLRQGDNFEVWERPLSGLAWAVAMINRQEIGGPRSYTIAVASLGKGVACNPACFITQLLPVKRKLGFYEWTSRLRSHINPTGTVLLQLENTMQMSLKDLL
Sequence of Muscarinic acetylcholine receptor M1 (Rattus norvegicus) (P08482 whole entry, looked up): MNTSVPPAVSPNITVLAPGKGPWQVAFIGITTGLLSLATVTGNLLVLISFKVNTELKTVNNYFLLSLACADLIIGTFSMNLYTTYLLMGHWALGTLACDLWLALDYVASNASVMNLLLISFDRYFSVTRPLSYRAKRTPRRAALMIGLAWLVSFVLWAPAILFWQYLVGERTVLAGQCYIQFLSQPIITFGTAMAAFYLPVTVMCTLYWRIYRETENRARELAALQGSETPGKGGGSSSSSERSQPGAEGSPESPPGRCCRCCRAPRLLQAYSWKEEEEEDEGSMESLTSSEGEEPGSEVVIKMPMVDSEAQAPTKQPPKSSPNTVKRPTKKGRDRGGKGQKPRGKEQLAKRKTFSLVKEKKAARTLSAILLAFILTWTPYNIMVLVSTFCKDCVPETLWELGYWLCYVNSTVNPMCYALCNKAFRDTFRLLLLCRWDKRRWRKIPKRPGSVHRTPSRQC
Sequence of 3',5'-cyclic-AMP phosphodiesterase 4B (Homo sapiens) (Q07343 whole entry, looked up): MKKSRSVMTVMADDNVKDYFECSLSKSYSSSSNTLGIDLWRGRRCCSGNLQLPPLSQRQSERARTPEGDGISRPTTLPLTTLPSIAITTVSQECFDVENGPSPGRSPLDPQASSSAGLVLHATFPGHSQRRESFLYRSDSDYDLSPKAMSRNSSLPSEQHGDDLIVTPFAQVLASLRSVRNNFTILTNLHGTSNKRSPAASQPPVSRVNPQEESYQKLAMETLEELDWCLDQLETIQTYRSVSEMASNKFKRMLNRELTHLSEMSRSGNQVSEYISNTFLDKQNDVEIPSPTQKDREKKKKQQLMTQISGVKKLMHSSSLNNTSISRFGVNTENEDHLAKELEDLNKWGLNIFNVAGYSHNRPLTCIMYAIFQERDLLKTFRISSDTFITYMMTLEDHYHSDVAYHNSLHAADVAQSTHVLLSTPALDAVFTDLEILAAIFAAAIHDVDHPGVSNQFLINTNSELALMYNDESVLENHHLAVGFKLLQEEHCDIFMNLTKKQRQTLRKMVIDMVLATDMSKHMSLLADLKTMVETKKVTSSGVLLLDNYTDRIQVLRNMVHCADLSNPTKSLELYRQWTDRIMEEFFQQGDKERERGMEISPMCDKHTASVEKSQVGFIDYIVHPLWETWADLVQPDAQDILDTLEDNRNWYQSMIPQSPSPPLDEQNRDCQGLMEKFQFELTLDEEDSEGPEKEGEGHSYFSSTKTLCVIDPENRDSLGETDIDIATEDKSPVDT
Sequence of Pyruvate kinase (Leishmania mexicana) (Q27686 2-499 E452W): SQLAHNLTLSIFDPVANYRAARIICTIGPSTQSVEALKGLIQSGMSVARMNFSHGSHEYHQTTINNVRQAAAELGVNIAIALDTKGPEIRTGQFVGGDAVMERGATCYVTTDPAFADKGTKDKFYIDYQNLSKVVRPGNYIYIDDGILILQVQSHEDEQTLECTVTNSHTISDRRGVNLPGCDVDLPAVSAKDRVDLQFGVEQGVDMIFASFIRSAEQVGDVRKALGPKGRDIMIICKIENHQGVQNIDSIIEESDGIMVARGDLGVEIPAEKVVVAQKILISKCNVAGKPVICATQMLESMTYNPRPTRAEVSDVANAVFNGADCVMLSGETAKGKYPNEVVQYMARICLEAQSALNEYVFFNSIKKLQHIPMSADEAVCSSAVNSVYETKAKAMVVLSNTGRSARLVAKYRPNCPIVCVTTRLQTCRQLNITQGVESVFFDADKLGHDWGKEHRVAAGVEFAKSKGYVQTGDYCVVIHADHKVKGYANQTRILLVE
Sequence of Cytochrome P450 3A4 (Homo sapiens) (P08684 whole entry, looked up): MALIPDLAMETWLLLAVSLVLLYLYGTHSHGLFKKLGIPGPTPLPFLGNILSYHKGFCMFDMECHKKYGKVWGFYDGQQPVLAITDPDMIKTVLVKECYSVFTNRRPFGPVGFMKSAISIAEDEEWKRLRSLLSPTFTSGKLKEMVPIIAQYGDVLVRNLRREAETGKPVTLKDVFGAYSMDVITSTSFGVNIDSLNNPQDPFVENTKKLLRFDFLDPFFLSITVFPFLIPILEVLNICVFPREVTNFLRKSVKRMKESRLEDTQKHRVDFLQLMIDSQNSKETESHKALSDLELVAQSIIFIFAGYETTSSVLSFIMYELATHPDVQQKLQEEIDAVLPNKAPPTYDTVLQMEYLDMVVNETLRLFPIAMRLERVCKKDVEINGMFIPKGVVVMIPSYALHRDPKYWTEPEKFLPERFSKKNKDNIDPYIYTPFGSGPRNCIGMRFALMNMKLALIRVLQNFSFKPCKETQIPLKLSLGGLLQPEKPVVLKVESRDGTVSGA

`N[C@@H](C(=O)O)[C@@H]1C[C@H]1C(=O)O`: the activity change, negative = inhibition in assay [1] is -6.47% [at 38 µM]; in assay [3], 4.34% [at 38 µM]. For the same compound, the Potency result in assay [2], in assay [7], in [8], in assay [9] and in assay [10] was “inactive” each time. The activity, negative = inhibition in assay [4] is 16.9% [at 38 µM]. Further, the Potency in assay [5] and in [6] was greater than 46 µM in each case.
In the case of `Nc1ccc(CCNc2ncnc3c2ncn3[C@@H]2O[C@@H](CO)[C@H](O)[C@@H]2O)cc1`, the values for the activity change, negative = inhibition in assay [1] and in assay [3] were -2.21% [at 38 µM] and 3.61% [at 38 µM], respectively. Besides, the Potency result in assay [2], in [7], in assay [8], in [12] and in assay [18] was “inactive” each time. The activity, negative = inhibition in [4] was 17.4% [at 38 µM]. The Potency in [5] and in assay [6] was greater than 46 µM each time. The compound was classed as inactive in [11], in assay [14], in assay [15], in [16] and in assay [17]. Moreover, the activation in assay [13] was 0.683%.
Consider `Nc1nc(Nc2ccccc2)nc2c1ncn2[C@@H]1O[C@@H](CO)[C@H](O)[C@@H]1O`, for which the activity change, negative = inhibition in assay [1] was -5.61% [at 38 µM]; in [3], -0.881% [at 38 µM]. Besides, the figures for the Potency in assay [2], in [5] and in assay [6] were 31.6 µM (active), greater than 46 µM and greater than 46 µM, respectively. In addition, the activity, negative = inhibition in assay [4] was 0.406% [at 38 µM]. Also, the Potency entry in [7], in assay [8], in assay [19] and in assay [18] was “inactive” throughout. Besides, the call in assay [11], in [15], in [16] and in [17] was inactive.
In the case of `C[C@@H]1O[C@@H](n2cc(F)c(=O)[nH]c2=O)[C@H](O)[C@@H]1O`, the activity change, negative = inhibition in assay [1] was -3.92% [at 38 µM]; in assay [3], 3.74% [at 38 µM]. For the same compound, the Potency result in assay [2], in assay [7], in assay [8], in assay [19] and in assay [18] was “inactive” throughout. For the same compound, in [4], the activity, negative = inhibition was 21.9% [at 38 µM]. Besides, the Potency in assay [5] and in assay [6] was greater than 46 µM throughout. Also, the call in assay [11], in [14], in assay [15], in [16] and in assay [17] was inactive.
On to `CN(C)C(=O)/N=N\C(=O)N(C)C`, for which the activity change, negative = inhibition was 9.37% [at 38 µM] in assay [1] and -14.2% [at 38 µM] in [3]. Also, the Potency result in assay [2], in assay [7], in [8], in [19] and in assay [18] was “inactive” throughout. Besides, in assay [4], the activity, negative = inhibition was 5.55% [at 38 µM]. Further, the Potency in assay [5] and in assay [6] was greater than 46 µM each time. For the same compound, the compound was classed as inactive in assay [11], in assay [15], in assay [16] and in assay [17].
With `Cc1cccc(C)c1OC[C@@H](N)C(C)C`, the activity change, negative = inhibition was 9.48% [at 38 µM] in [1] and 4.41% [at 38 µM] in [3]. Further, the Potency in assay [2] was 12.6 µM (active); in [5] it was greater than 46 µM; in assay [6], greater than 46 µM. For the same compound, the activity, negative = inhibition in assay [4] is 4.92% [at 38 µM]. The Potency entry in [7], in assay [8], in assay [12], in assay [19] and in assay [18] was “inactive” each time. Moreover, the call in [11], in assay [15], in assay [16] and in [17] was inactive. Further, the activation in [13] was -2.64%.
